Source: PubChem BioAssay AID1942 (Johns Hopkins Ion Channel Center, 2009)
Hit rate of the full screen: of about 2,400 compounds, about 580 (24%) were called active. Only a sample is shown. Unmarked numbers belong to inactive results.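 Rule for the calls: active = activity change at or above the mean plus 3 SD of buffer wells without dofetilide, per plate; inactive = the rest.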

target: Potassium voltage-gated channel subfamily KQT member 2 (Rattus norvegicus) (UniProt O88943); test: KCNQ2 potentiation in CHO cells – cell-based, FluxOR thallium flux, counter-screen for hERG block protector project, confirmation (AID 1942); conditions: FluxOR thallium flux fluorescence, at 10 µM, active compounds read high;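 note: normalized value minus buffer-control mean plus three SD of buffer wells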
Sequence (O88943 whole entry, looked up): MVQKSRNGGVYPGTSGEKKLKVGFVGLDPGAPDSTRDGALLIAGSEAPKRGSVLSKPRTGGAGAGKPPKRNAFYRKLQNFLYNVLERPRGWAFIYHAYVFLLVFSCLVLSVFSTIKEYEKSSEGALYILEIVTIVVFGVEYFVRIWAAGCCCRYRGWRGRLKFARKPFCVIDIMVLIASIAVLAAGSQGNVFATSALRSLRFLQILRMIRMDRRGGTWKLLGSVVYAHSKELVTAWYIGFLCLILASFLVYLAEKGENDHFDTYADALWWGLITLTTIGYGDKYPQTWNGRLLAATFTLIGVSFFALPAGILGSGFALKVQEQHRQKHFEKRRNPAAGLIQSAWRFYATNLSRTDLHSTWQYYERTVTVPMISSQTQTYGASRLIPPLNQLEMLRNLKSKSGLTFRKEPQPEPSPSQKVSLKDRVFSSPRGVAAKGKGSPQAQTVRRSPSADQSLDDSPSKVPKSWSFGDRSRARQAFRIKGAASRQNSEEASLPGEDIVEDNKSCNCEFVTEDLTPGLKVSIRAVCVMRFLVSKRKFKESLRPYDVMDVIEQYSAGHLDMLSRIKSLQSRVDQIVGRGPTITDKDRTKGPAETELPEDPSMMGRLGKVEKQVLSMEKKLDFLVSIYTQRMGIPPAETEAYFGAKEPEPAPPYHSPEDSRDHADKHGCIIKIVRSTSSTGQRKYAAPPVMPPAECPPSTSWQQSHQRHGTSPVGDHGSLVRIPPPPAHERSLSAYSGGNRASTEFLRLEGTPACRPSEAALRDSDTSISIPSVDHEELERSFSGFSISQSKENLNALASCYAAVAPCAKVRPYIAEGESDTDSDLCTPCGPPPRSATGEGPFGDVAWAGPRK

| Structure (SMILES) | activity change, less the hit threshold |
| --- | --- |
| CCOc1ccc2nc(/N=C/c3nc(-c4ccccc4)oc3O)sc2c1 | -11.5% |
| CCCNC(=O)N1CCN(S(=O)(=O)c2ccc(C)cc2)CC1 | -17.2% |
| Cc1ccc(NC(=O)C(=O)NNC(=O)c2cccs2)cc1 | 60.8% (active) |
| O=c1cc(O)c2ccccc2n1Cc1ccccc1Cl | -12.7% |
| COc1ccc(-n2nc(C)cc2Nc2ccccc2C(=O)O)cc1 | 21.8% (active) |
| Cn1cc(CCC(=O)N2CCCC(Nc3ccc(F)cc3)C2)cn1 (stereo not drawn) | -23.8% |
| CCNC(=S)N/N=C1\C(=O)c2cccc3cccc1c23 | -4% |
| Cc1ccc(/C=N/NC(=O)c2cc3ccccc3cc2O)o1 | 77.9% (active) |
| CCc1nnc(NC(=O)C2CCCCN2S(=O)(=O)c2ccccc2)s1 (stereo not drawn) | -11.7% |
| Cc1ccc(CNC(=O)c2ccc(CNc3c(N4CCCC4)c(=O)c3=O)cc2)cc1 | -23.6% |
| Cc1nc2scc(C)n2c(=O)c1S(=O)(=O)Nc1ccc(N2CCOCC2)cc1 | -19.6% |
| COc1ccc2nc(/N=C/c3c(C)[nH]n(-c4ccc(C)cc4)c3=O)sc2c1 | 103% (active) |
| Cc1ccccc1NC(=O)CN1C(=O)S/C(=C\c2ccc(-c3cccc(C(=O)O)c3C)o2)C1=O | -22.4% |
| CCCCC(CC)CNC(=O)Cn1c(=S)[nH]c2ncccc2c1=O (stereo not drawn) | -9.7% |
| COC(=O)CNc1nc(Cl)nc(Nc2ccc(C)cc2)n1 | -22.2% |
| O=C1CCN(S(=O)(=O)c2ccc(Cl)cc2)CCN1 | -21.6% |
| C=CCSc1nc2sc3c(c2c(=O)n1CC)CCc1ccccc1-3 | 11.4% (active) |
| C/C(=N/NC(=O)c1cc2ccccc2cc1O)c1ccco1 | 72.8% (active) |
| COc1ccc(CC(=O)Nc2ccc(-c3noc(-c4ccccc4OC)n3)cc2)cc1 | -16.7% |
| Cc1csc2c(N3CCCCC3)ncnc12 | 3.5% (active) |
| COc1cccc2sc(Nc3nnc(-c4cccs4)o3)nc12 | 53.9% (active) |
| CCOC(=O)c1n[nH]n2c1nc(=S)c1ccccc12 | 49.6% (active) |
| CC1=NN(c2ccccc2)C(=O)C1C(=O)c1ccc(Cl)cc1 (stereo not drawn) | -0.6% |
| O=C(NC(=S)Nc1ccccc1N1CCCC1)c1ccco1 | 11.2% (active) |
| CC(C)CN(C(=O)COC(=O)CNC(=O)c1ccccc1F)c1c(N)n(Cc2ccccc2)c(=O)[nH]c1=O | -7.7% |

| Structure (SMILES) | activity change, less the hit threshold |
| --- | --- |
| CCN1CCN(C(=O)c2ccc(Cn3c(=O)[nH]c4cc(OC)c(OC)cc4c3=O)cc2)CC1 | -7.7% |
| Cc1ccsc1/C=C1/SC(=O)N(CC(=O)N2CCCC2)C1=O | -18.9% |
| COc1ccc(NC(=O)CCN2C(=O)C3C4C=CC(C4)C3C2=O)cc1 (stereo not drawn) | -21.1% |
| CCC(=O)NC(c1cccs1)c1ccc2cccnc2c1O (stereo not drawn) | -16.7% |
| O=c1c2ccc(Cl)cc2nc(-c2ccc([N+](=O)[O-])cc2)n1O | 26.8% (active) |
| CCOC(=O)C1=C(c2ccccc2)NC(=O)NC1c1ccc(O)c(Cl)c1 (stereo not drawn) | 0.1% (active) |
| CCOC(=O)N1CCN(C(=O)c2ccc(Cl)c(S(=O)(=O)Nc3ccccc3)c2)CC1 | -3.5% |
| CCOC(=O)CC(=O)CSc1nc2c(C)c(C)ccc2cc1C | -15.8% |
| O=C(O)c1sccc1OCc1ccccc1 | -0.9% |
| O=c1c2cc(Br)ccc2nc(-c2ccc(Cl)cc2)n1O | 133% (active) |
| Cc1nn(CCC#N)c2nc(-c3ccccc3)cc(C(F)(F)F)c12 | -22.2% |
| O=C(CCc1ccccc1)NC(=S)Nc1cc(C(F)(F)F)ccc1N1CCOCC1 | -30.4% |
| Cc1ccc(N=Nc2ccc(O)c3ncccc23)cc1 | -4.3% |
| COc1ccc(N(CC(=O)N2CCN(Cc3ccccc3)CC2)S(C)(=O)=O)cc1 | -25.7% |
| C/C(=N\Nc1cc(N2CCOCC2)ncn1)c1cccc([N+](=O)[O-])c1 | -15.9% |
| CC(=O)Nc1ccc(S(=O)(=O)N2CCC(C(=O)O)CC2)cc1 | -26.7% |
| N/C(=N\OCc1ccccc1)c1nonc1N | -14.5% |
| COc1cc(/C=C2/SC(=S)N(CC(=O)O)C2=O)ccc1OCC(=O)Nc1ccc(C)c(C)c1 | -18.3% |
| CC1CCC(n2c(=S)[nH]c3ccccc3c2=O)CC1 (stereo not drawn) | 47.8% (active) |
| C=CCN(CC=C)C(=S)NC(=O)c1ccc(C)c(Br)c1 | 135% (active) |
| Cc1cccc(NC(=S)NC(=O)c2ccco2)c1C | 54.7% (active) |
| CC(C)=CC(=O)OCC(=O)Nc1ccc(SC(F)F)cc1 | -15.7% |
| C[n+]1ccccc1COc1ccc(C(C)(C)C)cc1 | -21.7% |
| O=C(NCc1cccnc1)Nc1ccc2c(c1)OCO2 | -26% |
| S=C(N/N=C/c1ccc(Cl)cc1)N1CCOCC1 | -26.9% |

| Structure (SMILES) | activity change, less the hit threshold |
| --- | --- |
| COc1ccc(CCNC(=O)c2ccc3c(c2)OCO3)cc1 | -18% |
| O=C1CC(c2ccccc2)c2cccc(F)c21 (stereo not drawn) | -11.3% |
| CCOc1ccc(N=Nc2cc(C(C)C)ccc2O)cc1 | -9.1% |
| Cc1ccc(S(=O)(=O)NC(=S)NC2CCCCC2)cc1 | -11.5% |
| COc1ccc(NC(=S)Nc2ccccn2)cc1 | -16.1% |
| COc1ccc(C(=O)NC(=S)N(C)C2CCCCC2)cc1 | -3.2% |
| Cc1ccc(OCC(=O)NC(=S)Nc2ccc(Br)cn2)cc1 | 12.4% (active) |
| COc1ccc(Cl)cc1N(C)C(=O)CCNC(=O)Cn1cnc2ccccc2c1=O | -14.6% |
| COc1ccc(NC(=O)C2CCN(S(=O)(=O)c3cn(C)nc3C)CC2)cc1 | -13.2% |
| O=C(NC(=S)Nc1cccc(C(F)(F)F)c1)c1csnn1 | 115% (active) |
| Cc1ccc(NC(=S)NC(=O)c2ccc(-c3ccccc3)cc2)cc1 | -11% |
| Clc1ccc(N=NN2CCOCC2)cc1 | -5.2% |
| COC(=O)c1cccc(/C=N/NC(N)=S)c1O | -2.4% |
| CCn1cc(CCC(=O)NCc2cccc(OC)c2OC)c2ccccc21 | -13% |
| O=C(O)C/C(=C\c1cc(Br)cs1)c1nc2ccccc2o1 | -8.4% |
| O=c1c2cccnc2[nH]c(=S)n1CCC1=CCCCC1 | 48.1% (active) |
| COC(=O)C1=C(C)NC2=C(C(=O)CCC2)C1c1ccc(-c2ccsc2C(=O)OC)o1 (stereo not drawn) | 53.7% (active) |
| COc1cc(S(=O)(=O)Nc2c(C)cc(C)cc2C)ccc1Cl | -20.6% |
| O=C(c1cccc(C(F)(F)F)c1)C1CCCN(C(=O)CCn2cnnn2)C1 (stereo not drawn) | -8.8% |
| Cc1ccc(-c2noc(CCC(=O)NC3CCCC3)n2)cc1 | -9.6% |
| CCc1nnc(NC(=O)COc2ccc([N+](=O)[O-])cc2)s1 | -12.5% |
| Cc1cccc(NC(=O)CN2C(=O)S/C(=C\c3ccc(-c4cccc(C(=O)O)c4C)o3)C2=O)c1 | -15.3% |
| O=C(COC(=O)c1cc(S(=O)(=O)NCc2ccccc2)ccc1O)NCc1ccccc1 | -13.2% |
| Oc1ccc(N=Nc2ccc3c(c2)OCCO3)c2ncccc12 | -11.2% |
| CCC(C)(C)C1CCc2c(sc(NC(=O)c3ccccc3C(=O)O)c2C#N)C1 (stereo not drawn) | 38.4% (active) |

| Structure (SMILES) | activity change, less the hit threshold |
| --- | --- |
| O=C(CCC1CCCC1)NNC(=O)c1cccc(Cl)c1 | 11.7% (active) |
| O=C(CN1CCN(c2ccc(Cl)cc2)CC1)Nc1ccc(F)cc1 | -21.6% |
| O=C(O)CSCc1c(F)cccc1Cl | -31.3% |
| CCCNS(=O)(=O)c1ccc(OCC(=O)Nc2ccc3c(c2)OCCO3)cc1 | -11.5% |
| O=C(Nc1ccccc1C(=O)O)c1cccc(NC(=O)c2ccccc2Br)c1 | -16% |
| O=C(Nc1ccc(Cl)c(Cl)c1)Nc1nnc(CSc2ccccc2)s1 | -5.4% |
| O=c1[nH]c(N2CCN(c3ccccc3)CC2)nc2c1CCCC2 | -11.1% |
| CCCCOC(=O)c1ccc(NC(=S)NC(=O)c2c(Br)c(C)nn2C)cc1 | 10.4% (active) |
| Cc1c(OC(C(=O)O)c2ccccc2)ccc2c(-c3ccccc3)cc(=O)oc12 (stereo not drawn) | -7% |
| Cc1ccccc1NC1=C/C(=N\S(=O)(=O)c2ccc(C(=O)O)cc2)c2ccccc2C1=O | 10% (active) |
| COc1ccc(-c2cc(C(F)(F)F)nc(SCC(=O)NCc3cccs3)n2)cc1 | -14.1% |
| CCOC(=O)C1CCN(C(=O)COC(=O)c2nn(C)c(=O)c3ccccc23)CC1 | -21% |
| O=C(CSc1nc(N2CCCCC2)nc(N2CCCCC2)n1)c1ccccc1 | 31.5% (active) |
| CCOc1ccccc1Nc1nc(-c2sc(C)nc2C)cs1 | -22% |
| Cc1ccc2c(c1)c1c(n2CC(O)Cn2nc(C)c(Br)c2C)CCCC1 (stereo not drawn) | -17.5% |
| Cc1ccc2cc(CCNC(=O)C(=O)c3c(C)[nH]c4ccccc34)c(=O)[nH]c2c1 | -20.7% |
| C/C(=C/CCC(C)[C@H]1CC[C@@]2(C)C3=C(CC[C@]12C)[C@@]1(C)CCC(=O)C(C)(C)[C@@H]1CC3)C(=O)O (stereo partly drawn) | -36.3% |
| O=C(Nc1ncc(Cc2ccc(C(F)(F)F)cc2)s1)c1ccc(-c2cccc([N+](=O)[O-])c2)o1 | -12.3% |
| C=CCc1cccc(C2Nc3ccccc3C(=O)N2O)c1O (stereo not drawn) | -12.4% |
| CC(=O)Nc1nc2c(F)cccc2s1 | -18.4% |
| O=c1c2cc(Cl)ccc2nc(-c2ccc(Cl)c(Cl)c2)n1O | 127% (active) |
| Cc1cccc(C)c1NC(=O)Cn1cnc2c(=O)n(C)c(=O)n(C)c21 | -15.2% |
| COc1ccccc1NC(=S)NC(=O)c1ccc(-c2ccc(Cl)cc2)o1 | -6.4% |
